TLR4 MyD88 comp: TLR4-MyD88 interaction inhibition in cells | O00206+Q99836 | HeLa CL3-4 TLR4/MyD88 BLA complementation, FRET ratio | inhibition, % at 8.4 µM | 200,000 compounds, 0.18% hits | AID 861; in the data active = inhibition above about 25%;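 note: 0% = vehicle and 100% = reference inhibitor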
IDE act: IDE (human) activation, cell-based; 340,000 compounds, 0.073% hits; activation, % at 5.96 µM; P14735; HEK cells, FAbeta-B cleavage, fluorescence polarization; 0% vehicle, 100% cell-free pure enzyme wells; AID 493087;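 active = activation above the mean of all tested compounds plus 3 SD, set per screening campaign, cut at about 17% in these data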
NOD2-RIPK2 inh: inhibitors of human NOD2-RIPK2 interaction. CHO BLA complementation NOD2-RIPK2, CCF4 ratio. 360,000 compounds, 0.38% hits. inhibition, % at 4.98 µM. O43353; in the data active = inhibition above about 21%;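 note: 0% = vehicle only and 100% = reference blocker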
Target sequence (O43353 whole entry, looked up): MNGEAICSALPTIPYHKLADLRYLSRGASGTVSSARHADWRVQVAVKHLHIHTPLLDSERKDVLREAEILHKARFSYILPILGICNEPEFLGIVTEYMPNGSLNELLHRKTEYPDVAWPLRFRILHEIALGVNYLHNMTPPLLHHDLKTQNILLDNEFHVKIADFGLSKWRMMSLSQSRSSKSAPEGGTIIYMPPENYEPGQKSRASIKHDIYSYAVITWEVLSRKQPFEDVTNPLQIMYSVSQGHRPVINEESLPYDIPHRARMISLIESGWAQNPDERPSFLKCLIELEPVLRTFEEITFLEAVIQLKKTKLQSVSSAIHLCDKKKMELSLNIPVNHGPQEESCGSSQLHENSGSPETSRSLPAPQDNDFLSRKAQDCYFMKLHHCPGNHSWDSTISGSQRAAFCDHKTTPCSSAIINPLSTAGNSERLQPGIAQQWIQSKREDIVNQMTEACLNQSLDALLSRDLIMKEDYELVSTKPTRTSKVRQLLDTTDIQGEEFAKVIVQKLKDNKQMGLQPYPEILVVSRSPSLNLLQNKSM
TLR9-MyD88 inh: blocks human TLR9 binding to MyD88. Q9NR96+Q99836. CHO BLA complementation TLR9-MyD88, CCF4 FRET ratio. inhibition, % at 4.98 µM. 340,000 compounds, 0.21% hits. AID 504734;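 active = inhibition above the mean over all tested compounds plus 3 SD, cut at about 21% in these data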;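 note: 0% = DMSO only wells and 100% = clavulanate BLA inhibitor control wells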
IDE cell inh: inhibits human insulin-degrading enzyme in HEK cells | P14735 | FAbetaB cleavage, fluorescence polarization | inhibition, % at 5.59 µM | 320,000 compounds, 0.41% hits | AID 434962;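 active = percent inhibition above the average of all tested compounds plus 3 SD, set per screening campaign, cut at about 16% in these data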;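 note: IDE supplied by intact live HEK cells; FP after avidin binding of uncleaved biotin substrate so inhibition keeps polarization high; 0% = DMSO wells and 100% = 60 µM reference IDE inhibitor Ii1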
IDE inh confirm: confirmation of human insulin-degrading enzyme inhibitors in cells | shares compounds with IDE cell inh | HEK cells, FAbetaB cleavage, fluorescence polarization | inhibition, % at 5.59 µM | 1,200 compounds, 51% hits | AID 435028;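 active = mean inhibition across triplicate wells above the cutoff set by the earlier primary insulin-degrading enzyme screen, cut at about 16% in these data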;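 note: 0% = DMSO wells and 100% = 60 µM reference IDE inhibitor Ii1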
HEK cytotox: counter-screen for IDE inhibitors: cytotoxicity in HEK cells | shares compounds with IDE cell inh | HEK293 cytotoxicity, ATP luminescence | inhibition, % at 5.59 µM | 1,200 compounds, 28% hits | AID 449730; in the data active = inhibition above about 22%;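 note: 0% = vehicle wells and 100% = reference cytotoxic drug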
IDE FP artifact: fluorescent artifact in IDE inhibitor FP assay; IC50, µM; 30 tested, under 10 active; AID 588718; FP counterscreen for fluorescent artifacts, IDE probe project; shares compounds with IDE cell inh; call rule not given here
* = called active by the depositor; . = no result shown. Hits are enriched below; roughly 0.86% of the tested compounds scored in any of these assays.

SMILES	TLR4 MyD88 comp	IDE act	NOD2-RIPK2 inh	TLR9-MyD88 inh	IDE cell inh	IDE inh confirm	HEK cytotox	others
COCn1c(-c2cccc(Br)c2)nc2ccccc21	2	-14	4	3	17*	0	19
O=C(COC(=O)c1ncc(Cl)c(Cl)c1Cl)c1ccc(Cl)s1	6	4	-11	-7	2	.	.
CCN1/C(=C\C(=S)Nc2ccccc2)Sc2ccccc21	4	-5	3	-1	21*	2	13
COc1cc(C2C(C#N)=C(N)Oc3cc(N(C)C)ccc32)cc2c1OCO2 (stereo not drawn)	10	-20	6	14	19*	15	67*
C(=N\NC1=Nc2cccc3cccc1c23)/c1cccnc1	8	-17	10	-1	23*	15	9
CN(C)S(=O)(=O)c1cccc(-n2sc3ccccc3c2=O)c1	-20	-19	-4	4	94*	31*	52*
N#Cc1nc(-c2ccccc2)oc1NCc1ccco1	0	-4	-4	8	-4	.	.
Cc1ccc(S(=O)(=O)N2CCOCC2)cc1C(=O)N1CCN(S(=O)(=O)c2ccccc2F)CC1	.	4	0	-1	.	.	.
N#C/C(=C\c1ccc(N2CCOCC2)o1)C(=O)NC1CCCCC1	.	-37	7	-4	46*	48*	17
Cc1ccc(CC(=O)N2CCN(c3ccc([N+](=O)[O-])cc3)CC2)cc1	.	4	6	-12	6	.	.
c1ccc(CNc2ncnc3c2oc2ccccc23)nc1	-12	-2	-1	-6	4	.	.
Cc1ccc(N2CCN(C3=NC(=O)/C(=C\c4cn[nH]c4-c4ccccc4)S3)CC2)cc1	-2	-16	-10	-7	31*	2	26*
COc1ccc2c(c1)c(/C=C/c1cc[n+](C)cc1)cn2C	.	-19	2	-2	27*	47*	44*
Nc1c(C(=O)N/N=C/c2ccc(Cl)cc2)cnn1-c1ccccc1	.	-3	-2	2	18*	2	9
C=CCn1c(O)c(N=NC(=S)Nc2cccc(OC)c2)c2ccccc21	7	-6	-21	-17	19*	7	82*
CC(=O)NC(c1cccs1)c1cc(Cl)c2ccccc2c1O (stereo not drawn)	.	4	-5	4	19*	8	9
COc1cc(CCC(=O)OCC(=O)Nc2c(C)cccc2C(C)C)cc(OC)c1OC	-13	0	4	2	8	.	.
CC(C)[C@H](NC(=O)c1ccc(C(C)(C)C)cc1)C(=O)N1CCN(Cc2ccc3c(c2)OCO3)CC1	.	1	1	0	19*	4	53*
CCCCC(=O)N/N=C/c1ccc(-c2ccc([N+](=O)[O-])cc2)o1	20	2	9	17	5	.	.
Cc1cc2nc3s/c(=C/c4ccc(-c5ccccc5C(=O)O)o4)c(=O)n3c2cc1C	.	2	-6	-6	4	.	.
Cc1ccc(CNC(=O)C2CCCN(C(=O)N(C)C)C2)cc1 (stereo not drawn)	-9	6	-6	-5	-4	.	.
CC1C/C(=C/c2ccccn2)C(=O)/C(=C/c2ccccn2)C1 (stereo not drawn)	8	4	16	8	5	.	.
COc1ccc(/C=C/C(=O)C2C(=O)C=C(C)OC2=O)cc1O (stereo not drawn)	9	-12	15	16	28*	9	20
CCCCC(=O)N1CCN(c2nc3ccc(Br)cc3s2)CC1	.	-22	0	-8	25*	8	42*
CN(C(=O)COC(=O)CCC1CCCCC1)c1c(N)n(Cc2ccccc2)c(=O)[nH]c1=O	.	1	5	-1	0	.	.
SMILES	TLR4 MyD88 comp	IDE act	NOD2-RIPK2 inh	TLR9-MyD88 inh	IDE cell inh	IDE inh confirm	HEK cytotox	others
Cc1cccc2[nH]c3c(N4CCN(C(=O)c5ccco5)CC4)ncnc3c12	-1	-20	3	9	30*	12	9
O=C(N/N=C/c1ccncc1)/C(=C/c1ccccc1)NC(=O)c1ccccc1	-8	4	5	6	-2	.	.
Cc1ccccc1COc1ccc(/C(O)=C2/C(=O)C(=O)N(CCCn3ccnc3)C2c2ccco2)cc1 (stereo not drawn)	.	-19	-12	1	18*	11	13
COc1ccc(-c2nc(C(=O)Nc3cccc(C(F)(F)F)c3)cs2)cc1	.	.	.	.	.	.	.	IDE FP artifact=>55
CC(=O)Nc1sc2c(c1-c1nc3ccccc3s1)CN(C(C)C)CC2	.	-10	10	-7	30*	5	95*
COc1ccc(CCC(=O)N2CCCC(Nc3ccc(OC)cc3)C2)cc1 (stereo not drawn)	.	-3	-6	-11	-2	.	.
Cn1c(=O)n(C)c2cc(/C=C(/C#N)C(=O)NCc3ccco3)ccc21	17	0	-3	-7	1	.	.
CCCNC(=O)C1(C)CCCN(C(=O)C(c2ccccc2)c2ccccc2)C1 (stereo not drawn)	.	.	8	.	.	.	.
Cc1nc(-c2cccnc2)sc1C(=O)Nc1cccc(C(F)(F)F)c1	-2	-4	0	6	7	.	.	IDE FP artifact=>55
Cc1ccc(S(=O)(=O)CC(=O)N2CCN(c3ccc([N+](=O)[O-])cc3)CC2)cc1	.	-1	3	-3	19*	1	23*
Cc1cc(/C=C(/C#N)c2nc3ccccc3[nH]2)c(C)n1-c1ccccc1C(=O)O	7	-6	-3	-4	11	.	.
O=C(CSc1nc(Nc2ccccc2)nc(N2CCOCC2)n1)Nc1ccc([N+](=O)[O-])cc1	-4	3	-2	7	6	.	.
COc1nc(OC)nc(Oc2ccc(Cl)cc2[N+](=O)[O-])n1	-8	1	12	3	-3	.	.
Cn1c(SCc2nc3ccccc3[nH]2)nnc1-c1cccc(Cl)c1	.	.	.	.	.	.	.	IDE FP artifact=>55
COc1ccc2c(n1)Sc1nc3ccccc3nc1N2	.	-35	21	11	28*	55*	12
Cc1cc(C)cc(Nc2cnn(C34CC5CC(CC(CC(=O)O)(C5)C3)C4)c(=O)c2Cl)c1	2	-31	-7	-1	32*	18*	12
COC(=O)c1c(NC(=O)Cc2cccs2)sc(C(=O)N2CCCCC2)c1C	-8	-2	4	8	6	.	.
CCC(CO)[n+]1c(C)cc(/C=C2\Sc3ccccc3N2Cc2ccccc2)cc1C (stereo not drawn)	20	-37	-2	2	43*	54*	100*
O=C(NCCO)c1cccc(-c2cccc3nncn23)c1	.	.	-7	.	.	.	.
COc1ccccc1CNC(=O)CCC1N=C2c3ccccc3N=C(SCC(=O)NCC3CCCO3)N2C1=O (stereo not drawn)	.	3	1	3	-4	.	.
O=C(NCCC1=CCCCC1)C1CCCN(c2nc3ccccc3o2)C1 (stereo not drawn)	-2	-10	-1	5	7	.	.
CN1CCN(c2ncnc3c2[nH]c2ccc(F)cc23)CC1	8	-14	2	-5	23*	10	12
COc1ccc(COCC(O)CN2CCN(S(=O)(=O)c3c(F)cccc3F)CC2)cc1OC (stereo not drawn)	.	1	-6	4	.	.	.
COCCn1nnnc1CN1CCN(c2cccc(C(F)(F)F)c2)CC1	-3	1	3	4	-2	.	.
